One compound from PubChem BioAssay AID651947 (Broad Institute, 2012) can be followed below.

Results with a measured potency or affinity are listed apart. Inconclusive results are not listed. Unmarked numbers belong to inactive results.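 Rule for the calls: active = luminescence drop in HepG2 cells whose fitted half-effect dose is at most twice the top valid dose; inconclusive = flat curve with 30 to 70% signal loss, or unreliable fit; inactive = the rest.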

A short description of this experiment: cytotoxicity in HepG2 cells, dose response, cytotoxicity control, cell-based, plate reader, dry powder (AID 651947). The settings on record: HepG2 viability, ATP luminescence (CellTiter-Glo), 48 h, active compounds read low.

Take `Fc1ccc(CSc2nnc(-c3ccccc3)o2)cc1`: the max activity is 22% (at 0.38 µM) and -25.4% (at 12 µM).
